Assays:
[1] = target: T1, Aspartate--tRNA(Asp/Asn) ligase (Mycobacterium tuberculosis (strain ATCC 25618 / H37Rv)) (UniProt P9WFW3); experiment: Assay for Asp RNA synthetase-1 from Mycobacterium tuberculosis; type: functional; set-up: scale not given: direction of the effect not stated beside the values; settings: 30 µM; further: in the data most compounds retested in dose-response had high values
T1 sequence (whole entry): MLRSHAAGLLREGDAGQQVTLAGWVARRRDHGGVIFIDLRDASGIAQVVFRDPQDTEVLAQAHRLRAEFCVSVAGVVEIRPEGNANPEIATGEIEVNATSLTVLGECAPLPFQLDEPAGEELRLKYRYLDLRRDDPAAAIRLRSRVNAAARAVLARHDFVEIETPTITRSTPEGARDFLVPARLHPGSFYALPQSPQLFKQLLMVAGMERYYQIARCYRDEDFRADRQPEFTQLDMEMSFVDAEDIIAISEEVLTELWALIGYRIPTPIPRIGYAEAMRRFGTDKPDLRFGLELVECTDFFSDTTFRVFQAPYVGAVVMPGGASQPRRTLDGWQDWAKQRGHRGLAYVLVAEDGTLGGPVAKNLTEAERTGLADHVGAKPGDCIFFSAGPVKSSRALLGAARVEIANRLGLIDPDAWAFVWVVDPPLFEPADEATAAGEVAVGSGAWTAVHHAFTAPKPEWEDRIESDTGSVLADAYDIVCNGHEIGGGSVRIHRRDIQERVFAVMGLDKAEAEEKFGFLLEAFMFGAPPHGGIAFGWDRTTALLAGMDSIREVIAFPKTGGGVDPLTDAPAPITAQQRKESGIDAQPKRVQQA

[2] = target: Shiga toxin 2 (Escherichia coli O157:H7) (UniProt P09385+P09386); experiment: E. coli 0.157:H7 Shiga Toxin SOP - stx2 screening assay; type: functional; set-up: scale not given: direction of the effect not stated beside the values; settings: 30 µM

| Compound | Percent Effect [1] [%] | Percent Effect [2] [%] |
| --- | --- | --- |
| CCN1CCCN(C(=O)c2cnc(OC(C)C)c(Cl)c2)CC1 | -0.365 | -50.8 |
| Cc1cccc(Cn2c3c(ccc2=O)CCN(Cc2ccoc2)CC3)n1 | 2.51 | 2.55 |
| Cc1cc(CN2CCc3nn(C(C)C)c(=O)cc3C2)no1 | -1.25 | 6.39 |
| O=C(CCOc1ccc(Cl)cc1)N1CCN(c2cnccn2)CC1 | 0.879 | -12.7 |
| Cc1cnn(C2CCCN(C(=O)Cc3ccc(-n4cccn4)cc3)C2)c1 (stereo not drawn) | -4.37 | 4.84 |
| COCCc1noc(CNC2CCCN(c3cccnn3)C2)n1 (stereo not drawn) | -0.981 | -59 |
| CC(C)c1nn(C)c(N2CCOCC2)c1CN[C@H](C)CO | -1.94 | 30.8 |
| Cc1noc(C)c1CN(C)C(=O)NC1CCN(C2CC2)CC1 | -2.46 | -7.45 |
| CCc1n[nH]c(C2CN(C(=O)c3cc4c(s3)CCCC4)CCO2)n1 (stereo not drawn) | -1.69 | 4.53 |
| Cn1ccc(C(=O)NC2CCC23CCN(C(=O)c2ccncc2)CC3)c1 (stereo not drawn) | 0.319 | -10.5 |
| CCC(NC(N)=O)c1ccccc1OCC(=O)N1CCCC1 (stereo not drawn) | -1.5 | -58.1 |
| c1cnc2c(c1)cc([C@H]1CCCO1)n2CCN1CCOCC1 | 7.52 | 12.7 |
| CCN1C[C@@H]2[C@@H](OC)CCN(S(=O)(=O)c3ccccc3F)[C@@H]2C1 | -3.02 | 0.716 |
| Fc1ccc(CN2CCC(c3n[nH]c4ncccc34)CC2)cc1F | 5.4 | 15.2 |

Source: ChEMBL document CHEMBL3988442, “University of Dundee, Small-Polar-MMV Screening Library” (2021)
